STK33 inh: human STK33 kinase inhibition; ADP-Glo luminescence, MBP substrate; 27,000 compounds, 0.44% hits; inhibition, % at 12.5 µM; Q9BYT3; in the data active means inhibition above about 20%; inconclusive means no clear call, values can overlap the other calls
Target sequence (Q9BYT3 whole entry, looked up): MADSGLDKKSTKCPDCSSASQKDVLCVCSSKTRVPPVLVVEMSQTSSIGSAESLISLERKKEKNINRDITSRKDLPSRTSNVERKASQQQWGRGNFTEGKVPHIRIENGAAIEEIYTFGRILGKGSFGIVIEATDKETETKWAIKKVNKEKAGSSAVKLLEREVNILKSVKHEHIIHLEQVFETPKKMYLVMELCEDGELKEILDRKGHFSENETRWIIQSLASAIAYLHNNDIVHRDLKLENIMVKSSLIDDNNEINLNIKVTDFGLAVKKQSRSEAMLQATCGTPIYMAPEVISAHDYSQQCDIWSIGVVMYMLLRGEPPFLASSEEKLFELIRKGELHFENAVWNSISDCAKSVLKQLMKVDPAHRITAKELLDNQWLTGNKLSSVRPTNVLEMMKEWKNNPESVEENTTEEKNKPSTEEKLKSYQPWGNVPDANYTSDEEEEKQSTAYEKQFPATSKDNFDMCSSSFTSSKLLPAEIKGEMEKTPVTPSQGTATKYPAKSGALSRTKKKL
NOMO-1 viab: STK33 inhibitor candidate reducing NOMO-1 cell viability | NOMO-1 AML viability, CellTiter-Glo luminescence, 72 h | inhibition, % (concentration not given with the values) | 37,000 compounds, 7.5% hits; in the data active means inhibition above about 80%; inconclusive means no clear call, values can overlap the other calls
PD-1 reverse act: reversal of PD-1 mediated T-cell inhibition; primary human CD4 T cells, PD-L1 beads, CellTiter-Glo 96 h; activation, % (test concentration not listed); 29,000 tested, under 10 active; AID 2316; call rule not given here;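 further: 0% = median vehicle wells and 100% = positive control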
* hit, by the source's call; ? = inconclusive; · = no result given. Shown is part of a subset that was picked to be rich in hits.

SMILES | STK33 inh | NOMO-1 viab | PD-1 reverse act
O=C1c2ccccc2C(=O)N1OS(=O)(=O)c1cccc2cccnc12 | 1.4 | 127.5* | -11.8
Cc1ccccc1NC(=O)CCCC(=O)O | -0.6 | -13.5 | 1.6
C[C@H]1CN([C@@H](C)CO)C(=O)Cc2cc(NC(=O)Nc3ccc4c(c3)OCO4)ccc2O[C@@H]1CN(C)Cc1ccc(C(=O)Nc2ccccc2N)cc1 | · | -9.0 | -0.2
COc1ccc(C(C)C)cc1S(=O)(=O)n1cnc2cc(C)c(C)cc21 | -6.3 | 20.6 | ·
CC(C)NC(=O)Nc1cccc2c1O[C@@H](CN(C)Cc1ccc(C(=O)Nc3ccccc3N)cc1)[C@@H](C)CN([C@@H](C)CO)C2=O | · | 141.1* | -2.2
C[C@@H]1CN([C@@H](C)CO)C(=O)c2cccc(NC(=O)Nc3ccc(C(F)(F)F)cc3)c2O[C@@H]1CN(C)Cc1ccc(C(=O)O)cc1 | · | -11.7 | 1.0
Cc1cc(Cl)ccc1OCC(O)CN1CCC(CN2C(=O)c3cccc4cccc(c34)C2=O)CC1 (stereo not drawn) | -1.6 | 119.2* | ·
O=S(=O)(NCC(O)Cn1c2ccc(Cl)cc2c2cc(Cl)ccc21)c1ccccc1 (stereo not drawn) | 2.6 | 113.0* | ·
Cc1cc2nc(-c3ccc(NC(=O)COc4ccc([N+](=O)[O-])cc4)cc3)oc2cc1C | 0.3 | 27.0 | ·
C/S(=N/C(=O)Nc1ccc(Cl)cc1)c1ccc(OC(=O)c2ccc(Cl)cc2)cc1 (stereo not drawn) | · | 56.7 | -2.9
C[C@H]1CN([C@@H](C)CO)C(=O)c2cccc(NC(=O)Nc3ccc4c(c3)OCO4)c2O[C@H]1CN(C)S(=O)(=O)c1ccc(Cl)cc1 | · | 92.2* | -3.9
C[C@H](CO)N1C[C@H](C)[C@@H](CN(C)Cc2ccc(C(=O)Nc3ccccc3N)cc2)Oc2c(NS(C)(=O)=O)cccc2C1=O | · | 30.3 | -0.6
C=C1C(=O)O[C@H]2C3=C(C)CCC[C@]3(C)C(=O)C[C@@H]12 | 1.4 | 121.4* | -35.2
COc1ccccc1NC(=O)Cn1cc(C(=O)C2CCCCC2)c2ccccc21 | 4.3 | 28.7 | -0.4
COc1cc(-c2c(C#N)c(SCC#N)nc(N)c2C(=O)OC(C)C)cc(OC)c1OC | · | 2.2 | 0.5
C[C@@H]1CN([C@H](C)CO)C(=O)Cc2cc(NC(=O)Nc3ccc(C(F)(F)F)cc3)ccc2O[C@H]1CN(C)Cc1ccncc1 | -0.4 | -6.9 | 0.6
Cc1c(Cl)c(C(F)(F)F)nn1CC(=O)Nc1ccc(C#N)cc1 | 0.1 | 6.3 | -0.8
COc1ccc(OC)c(-n2c(=S)[nH]c3cc(C(=O)N4CCC(C(N)=O)CC4)ccc3c2=O)c1 | -1.9 | 6.0 | 3.6
COc1ccc(NC(=O)Nc2ccc3c(c2)C(=O)N([C@H](C)CO)C[C@H](C)[C@H](CN(C)Cc2ccc4c(c2)OCO4)O3)cc1 | · | 97.2* | ·
COc1ccc(S(=O)(=O)N(C)CC(=O)Nc2ccc(F)c(Cl)c2)cc1C | -2.5 | -13.1 | 1.8
C[C@H](CO)N1C[C@H](C)[C@H](CN(C)Cc2ccc(Cl)c(Cl)c2)Oc2c(NC(=O)C3CC3)cccc2C1=O | · | 4.4 | -1.0
C[C@H]1CN([C@@H](C)CO)C(=O)c2cc(NC(=O)Nc3cccc4ccccc34)ccc2O[C@H]1CN(C)Cc1ccncc1 | · | 108.3* | -3.2
CCOC(=O)c1oc(C(=O)OCC)c(O)c1O | · | -8.7 | 0.5
O=C(Nc1sc2c(c1C(=O)NCc1ccco1)CCCC2)c1ccc([N+](=O)[O-])cc1 | 1.2 | 14.8 | 0.8
CCOc1ccc(NC(=O)c2c(NC(=O)c3ccco3)sc3c2CCCCC3)cc1 | 0.2 | 110.0* | ·
SMILES | STK33 inh | NOMO-1 viab | PD-1 reverse act
C[C@@H]1CN([C@H](C)CO)C(=O)c2cc(NC(=O)Nc3ccc(C(F)(F)F)cc3)ccc2O[C@H]1CN(C)Cc1ccc2c(c1)OCO2 | · | 53.6 | ·
COC(=O)CN1C=C(C(=O)OC)C(c2ccc(O)cc2)C(C(=O)OC)=C1 | -1.5 | -10.9 | 2.8
COc1ccccc1C(=O)Nc1sc2c(c1C(=O)NCc1ccco1)CCCC2 | 3.8 | 91.1* | 2.0
C[C@H]1CN([C@@H](C)CO)C(=O)c2cccc(NC(=O)Nc3ccc(C(F)(F)F)cc3)c2O[C@@H]1CN(C)Cc1ccc(C(F)(F)F)cc1 | · | 113.4* | -4.8
COc1cc2oc(-c3ccccc3)cc(=O)c2c(OC)c1OC | -4.3 | 7.4 | -2.6
C[C@H](CO)N1C[C@H](C)[C@H](CN(C)Cc2ccc(C(=O)O)cc2)Oc2c(NC(=O)c3cnccn3)cccc2C1=O | · | 2.2 | 1.8
CSc1cccc(NC(=O)CN(c2ccc(F)c(Cl)c2)S(C)(=O)=O)c1 | -2.7 | -7.8 | -0.8
COc1ccc(S(=O)(=O)Nc2ccc3c(c2)CC(=O)N([C@@H](C)CO)C[C@H](C)[C@H](CN(C)Cc2ccc(-c4ccccc4)cc2)O3)cc1 | -1.3 | 89.8* | 0.2
COC(=O)CCc1[nH]c2ccccc2c1Sc1ccccc1 | · | 140.2* | -2.9
COc1ccc(OC)c(NC(=O)c2ccc(C)c(S(=O)(=O)Nc3ccc(C)cc3)c2)c1 | -1.6 | 102.6* | -4.9
COC(=O)c1c(NC(=O)c2ccc(OC)c(OC)c2)sc2c1C(C(=O)OC)CC2 (stereo not drawn) | 3.5 | 39.6 | -5.2
COC(=O)c1ccccc1NC(=O)CSc1nc2cc3ccccc3cc2[nH]1 | 9.1 | 4.8 | ·
NCCOc1ccc(Cl)cc1 | -1.6 | 111.0* | -3.9
O=c1c2ccccc2oc2ccc(O)cc12 | 17.1 | -4.1 | ·
COC(=O)c1ccc(NC(=O)CN(c2cc(Cl)c(Cl)cc2Cl)S(C)(=O)=O)cc1 | 3.8 | 61.2 | -1.7
C[C@H](CO)N1C[C@H](C)[C@@H](CN(C)Cc2ccc(-c3ccccc3)cc2)Oc2ccc(NS(=O)(=O)c3ccccc3)cc2C1=O | 1.2 | 18.6 | 2.4
O=C1c2ccccc2-[n+]2ccc3c([nH]c4ccccc43)c21 | 5.1 | 98.8* | -57.3
COc1ccc(C(=O)NCCCN2CCCC2=O)cc1[N+](=O)[O-] | 0.8 | -8.9 | ·
Cc1cc(C(F)(F)F)nc(SCC(=O)Nc2cccc(Cl)c2Cl)n1 | -1.4 | -10.3 | -1.7
O=C(/C=C/S(=O)(=O)c1ccc(Cl)cc1)c1ccc(F)cc1 | 7.3 | 120.4* | -58.1
C/C=C1/CN[C@H]2Cc3c([nH]c4ccccc34)C(=O)C[C@H]1C2C(=O)OC (stereo partly drawn) | 6.9 | 26.5 | -0.9
C[C@@H]1CN([C@@H](C)CO)C(=O)c2cc(NC(=O)Nc3cccc4ccccc34)ccc2O[C@@H]1CN(C)Cc1ccc(Cl)c(Cl)c1 | 14.4 | 93.3* | -3.6
COc1ccc(S(=O)(=O)Nc2ccc3c(c2)C(=O)N([C@H](C)CO)C[C@H](C)[C@@H](CN(C)Cc2ccc(Oc4ccccc4)cc2)O3)cc1 | · | 66.3 | -0.4

Source: PubChem BioAssay (Broad Institute)
